Hit rate of the full screen: of about 360,000 compounds, about 16,000 (4.4%) were called active. Another 9% or so got no clear call; they are omitted. What follows is part of a selection rich in actives, with near analogues and random picks from the rest. Values without a mark were called inactive. Calls come from the whole dose curve; as a rule, active = well fitted inhibition curve with a large enough effect; inconclusive = small, poorly fitted or top-dose-only effect; inactive = no such curve, though single readings can be large or run the other way.
The compounds below were run against Bromodomain adjacent to zinc finger domain protein 2B (Homo sapiens) (UniProt Q9UIF8) (assay: qHTS Assay for Inhibitors of BAZ2B). Conditions: AlphaScreen BAZ2B-H3K14Ac peptide displacement; series mostly up to 114 µM; activity change, negative = inhibition: at the top concentration.
Chain of Bromodomain adjacent to zinc finger domain protein 2B (Homo sapiens) (Q9UIF8 whole entry, looked up, the tested form may be a part): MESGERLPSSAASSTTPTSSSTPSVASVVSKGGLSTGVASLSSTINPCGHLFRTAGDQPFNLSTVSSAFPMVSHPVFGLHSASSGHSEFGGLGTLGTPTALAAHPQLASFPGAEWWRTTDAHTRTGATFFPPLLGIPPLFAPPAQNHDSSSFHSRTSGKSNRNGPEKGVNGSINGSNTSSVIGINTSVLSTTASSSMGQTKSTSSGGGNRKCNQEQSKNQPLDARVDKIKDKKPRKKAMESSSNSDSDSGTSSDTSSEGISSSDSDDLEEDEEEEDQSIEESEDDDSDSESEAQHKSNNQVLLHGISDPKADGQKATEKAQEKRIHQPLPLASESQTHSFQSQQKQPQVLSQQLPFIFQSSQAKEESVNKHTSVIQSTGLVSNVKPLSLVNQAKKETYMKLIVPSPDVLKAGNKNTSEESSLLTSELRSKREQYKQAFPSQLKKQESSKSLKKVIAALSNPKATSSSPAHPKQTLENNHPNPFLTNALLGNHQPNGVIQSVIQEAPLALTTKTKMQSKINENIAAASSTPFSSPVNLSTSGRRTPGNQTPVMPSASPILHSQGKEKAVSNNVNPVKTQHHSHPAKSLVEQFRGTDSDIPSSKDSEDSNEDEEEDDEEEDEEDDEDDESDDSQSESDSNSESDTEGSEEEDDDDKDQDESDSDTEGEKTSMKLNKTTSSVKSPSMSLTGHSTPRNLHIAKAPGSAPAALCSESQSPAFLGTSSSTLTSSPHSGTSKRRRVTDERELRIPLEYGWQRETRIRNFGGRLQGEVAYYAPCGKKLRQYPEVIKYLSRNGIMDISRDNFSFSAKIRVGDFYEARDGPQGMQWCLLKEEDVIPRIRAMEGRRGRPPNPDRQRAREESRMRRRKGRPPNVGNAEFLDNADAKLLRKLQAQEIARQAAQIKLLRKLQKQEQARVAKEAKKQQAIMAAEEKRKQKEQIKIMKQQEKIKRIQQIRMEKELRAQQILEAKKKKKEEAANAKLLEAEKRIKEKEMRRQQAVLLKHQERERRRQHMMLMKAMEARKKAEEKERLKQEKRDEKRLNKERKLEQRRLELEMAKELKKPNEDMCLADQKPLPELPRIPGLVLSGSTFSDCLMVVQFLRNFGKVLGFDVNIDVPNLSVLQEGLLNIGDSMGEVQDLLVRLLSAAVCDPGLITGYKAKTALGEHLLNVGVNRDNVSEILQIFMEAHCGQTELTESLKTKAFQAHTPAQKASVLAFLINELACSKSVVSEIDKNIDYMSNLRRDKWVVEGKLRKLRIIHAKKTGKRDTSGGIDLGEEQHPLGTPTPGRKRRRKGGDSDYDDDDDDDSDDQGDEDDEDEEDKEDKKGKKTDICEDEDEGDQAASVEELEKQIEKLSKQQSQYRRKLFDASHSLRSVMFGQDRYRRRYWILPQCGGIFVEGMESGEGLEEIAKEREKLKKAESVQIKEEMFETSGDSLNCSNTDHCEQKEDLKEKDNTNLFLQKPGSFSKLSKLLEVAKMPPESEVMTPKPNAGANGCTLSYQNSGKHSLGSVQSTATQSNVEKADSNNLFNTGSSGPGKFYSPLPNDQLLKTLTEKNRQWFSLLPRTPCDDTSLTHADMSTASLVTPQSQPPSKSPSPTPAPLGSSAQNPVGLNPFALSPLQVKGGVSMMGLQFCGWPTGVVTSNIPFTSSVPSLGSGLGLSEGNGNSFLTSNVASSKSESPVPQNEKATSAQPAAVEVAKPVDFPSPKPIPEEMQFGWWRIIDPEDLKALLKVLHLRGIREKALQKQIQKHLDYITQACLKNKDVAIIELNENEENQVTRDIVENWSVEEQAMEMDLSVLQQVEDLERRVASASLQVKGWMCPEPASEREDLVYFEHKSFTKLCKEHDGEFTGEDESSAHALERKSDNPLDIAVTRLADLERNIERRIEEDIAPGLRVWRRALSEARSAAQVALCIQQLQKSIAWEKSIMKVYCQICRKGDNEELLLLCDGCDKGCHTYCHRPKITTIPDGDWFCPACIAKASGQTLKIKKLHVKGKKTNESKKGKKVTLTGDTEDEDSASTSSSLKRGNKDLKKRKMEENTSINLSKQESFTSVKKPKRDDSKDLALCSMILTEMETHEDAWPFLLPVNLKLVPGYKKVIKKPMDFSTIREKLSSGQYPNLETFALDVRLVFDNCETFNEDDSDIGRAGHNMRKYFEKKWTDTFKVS
How it was run: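 AlphaScreen displacement: compounds (up to 110uM) incubated 30 min at room temperature with a preformed 50 nM BAZ2B/50 nM biotinylated H3K14Ac peptide complex in PBS pH 7.4 with Tween-20. Donor and acceptor beads at 10 ug/mL final added, 20 min light-protected before reading.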
% is set by controls: 0 for no effect and ±100 for the full control effect; potency is the fitted concentration of half-maximal effect.
Note: nearly all actives have a fitted effect of over 60% in size.

| SMILES | activity change, negative = inhibition | Potency |
| --- | --- | --- |
| CSCCC(NC(=O)c1ccco1)C(=O)OCC(=O)Nc1ncc(Cl)c(C)c1Cl (configuration not stated) | -37.8% | – |
| CSCCC(NC(=O)c1ccco1)C(=O)Nc1cc(C)ccn1 (configuration not stated) | 1.06% | – |
| Cc1ccc(-n2cnc3cc(C(=O)NCCC4=CCCCC4)ccc32)cc1Cl | – | inactive |
| CC(NC(=O)c1ccco1)C(=O)Nc1nc(-c2ccccn2)cs1 (configuration not stated) | – | 22.4 µM (active) |
| COc1cc(OC)cc(C(=O)Nc2c(C(=O)Nc3ccc(F)cc3)oc3ccccc23)c1 | -0.325% | – |
| COc1ccc(Br)cc1/C=N/NC(=O)c1cccc(S(=O)(=O)N2CCOCC2)c1 | -15.1% | – |
| COc1ccc(C(F)(F)F)cc1NC(=O)c1sc2nc(-c3cccs3)ccc2c1N | 1.9% | – |
| CCOC(=O)Cn1c(=O)n(-c2ccccc2OC)c2nc(-c3cccc(F)c3)nc(C(N)=O)c21 | -12.6% | – |
| S=C(NCCc1ccccc1)Nc1ccccc1 | -12.7% | – |
| C#CCOCCOCCOCCNc1nc(N2CCN(C(=O)[C@H](CCCCN)n3cc([C@@H](N)C(C)CC)nn3)CC2)nc(N2CCN(C(=O)[C@H](Cc3ccc(O)cc3)n3cc([C@@H](N)C(C)CC)nn3)CC2)n1 (some centres not stated) | – | 44.7 µM (active) |
| CCc1ccc(NC(=O)CCCc2nnc3n(CCCOC)c(=O)c4sccc4n23)cc1 | -31.2% | – |
| Oc1c(C(c2ccccc2Cl)N2CCOCC2)sc2nc(-c3ccco3)nn12 (configuration not stated) | -33.3% | – |
| COc1ccc(C(=O)N2CCC(c3nc4ccccc4o3)CC2)cc1 | -8.77% | – |
| O=C(O)c1ccccc1N=N/C(=N/Nc1cc(S(=O)(=O)O)ccc1O)c1ccccc1 | – | 11.2 µM (active) |
| O=C(Nc1nnc(CCOCCOCCc2nnc(NC(=O)c3ccco3)s2)s1)c1ccco1 | -25.7% | – |
| COc1ccccc1CN1CCC(CNC(=O)c2cnn(-c3ccccc3Cl)c2C2CCN(C(=O)OC(C)(C)C)CC2)CC1 | -2.36% [at 57.1 µM] | – |
| Cc1ccc(-c2cn3c(n2)sc2cc(C(=O)NCc4cccs4)ccc23)c(C)c1 | 55.2% | – |
| CCc1cccc(C)c1NS(=O)(=O)c1ccc(-c2cc(C)no2)s1 | 2.64% | – |
| O=C(NCCc1ccco1)c1nn(Cc2ccccc2)c(=O)c2ccccc12 | – | 50.1 µM (active) |
| CCOc1cc(CNn2c(C)nnc2SCC(=O)NC(C)(C)C)ccc1OCC(=O)NC(C)(C)C | 0.418% | – |
| O=C(O)CCC(=O)N(Cc1ccccc1)Cc1ccccc1 | 1.67% | – |

| SMILES | activity change, negative = inhibition | Potency |
| --- | --- | --- |
| CCCn1c2ccccc2c2cnn(CC(=O)NCCCOC(C)C)c(=O)c21 | -7.08% | – |
| COc1cccc(-c2nn(-c3ccccc3)cc2/C=C(\C#N)C(=O)NCCCn2ccnc2)c1 | – | 50.1 µM (active) |
| CN1CCN(c2ccc(NC(=O)c3ccccc3)cc2)CC1 | -15.9% | – |
| COc1cccc(C(=O)NC2(C(F)(F)F)C(=O)Nc3c2c(=O)[nH]c(=O)n3-c2ccc(C)cc2)c1 (configuration not stated) | 1.43% | – |
| COc1ccc(C(=O)COC(=O)c2ccc([N+](=O)[O-])s2)cc1OC | 1.73% | – |
| COc1ccc(-c2cc(=O)c3c(O)cc(O[C@@H]4O[C@H](CO[C@@H]5O[C@@H](C)[C@H](O)[C@@H](O)[C@H]5O)[C@@H](O)[C@H](O)[C@H]4O)cc3o2)cc1O | -3.8% | – |
| COc1ccc(C(=O)NCC(c2ccc(N(C)C)cc2)N2CCc3ccccc32)c(OC)c1 (configuration not stated) | -12.9% | – |
| O=C(C1CC1)N1CCN=C1SCc1ccc(Cl)cc1 | 7.34% | – |
| O=C(CC(c1cccs1)N1Cc2ccccc2C1=O)Nc1ccc(F)cc1F (configuration not stated) | -5.59% | – |
| Cc1cc(C)cc(-n2ccnc2SCC(=O)Nc2nc3ccccc3s2)c1 | -12.3% | – |
| O=C(CCCl)Nc1ccc(S(=O)(=O)NCc2ccco2)cc1 | -31% | – |
| COc1ccc(Cn2ccnc2SCC(=O)NCc2ccco2)cc1 | -14.3% | – |
| Cc1csc(=NC(=O)c2ccccc2)n1CCO | 3.79% | – |
| O=C(Nc1ccc(Br)cc1)c1cc2nc(-c3ccccc3)cc(-c3ccccc3)n2n1 | 22.8% | – |
| O=C(OCN1C(=O)c2ccccc2C1=O)/C(=C\c1ccco1)NC(=O)c1ccccc1 | -5.64% | – |
| Cc1cc(C)cc(NS(=O)(=O)c2ccc(-c3cc(C)no3)s2)c1 | 6.38% | – |
| CC(=O)Nc1ccc(S(=O)(=O)N2CCN(c3ccccc3)CC2)cc1 | 0.312% | – |
| CCOC(=O)C1CCN(C(c2ccc(F)cc2)c2sc3nc(-c4ccco4)nn3c2O)CC1 (configuration not stated) | -19% | – |
| Oc1ccc2ccccc2c1N=Nc1nccs1 | – | 2 µM (active) |
| O=c1nc2s/c(=C\c3ccco3)c(=O)n2nc1Cc1ccccc1 | – | 50.1 µM (active) |
| Cc1ccccc1C(=O)NCc1nc(-c2ccc(Cl)cc2)no1 | 2.6% | – |

| SMILES | activity change, negative = inhibition | Potency |
| --- | --- | --- |
| C/C(=N/NC(=O)c1ccn(C)n1)c1ccncc1 | -32% | – |
| C[C@H](NC(=O)c1ccccc1)C(=O)OCC(=O)c1c[nH]c2ccccc12 | 3.43% | – |
| COc1cccc(C(=O)NCc2ccc3c(c2)CCN3C(=O)c2ccncc2)c1 | -2.83% | – |
| COc1ccccc1N1CCN(Cc2ccc(OC)c3ccccc23)CC1 | – | 28.2 µM (active) |
| CCOc1ccccc1C(=O)Nc1ccc(S(=O)(=O)N2CCCCC2c2cccnc2)cc1 (configuration not stated) | 0.817% | – |
| Cc1ccc(-n2nc(C)c3c(C)cc(=O)n(CC(=O)Nc4ccc(C(C)C)cc4)c32)cc1 | 5.9% | – |
| Oc1c(Cl)cc(Cl)c(Cl)c1Cc1c(O)c(Cl)cc(Cl)c1Cl | – | 50.1 µM (active) |
| Cc1cc(C)cc(OCC(=O)Nc2nc(-c3ccc(F)cc3)ns2)c1 | -2.4% | – |
| O=C(CCC1N=C2c3ccccc3N=C(SCc3ccccc3F)N2C1=O)NCCc1ccccc1 (configuration not stated) | -13.3% | – |
| CCOC(=O)Nc1ccc2c(c1)N(C(=O)CN1CCN3CCCC3C1)c1ccccc1CC2 (configuration not stated) | – | 70.8 µM (active) |
| COc1ccc(NCCc2ccccn2)cc1 | – | 56.2 µM (active) |
| CN1/C(=c2/s/c(=C3/C(=O)N(c4ccccc4)NC3=Nc3ccccc3)n(C)c2=O)C(C)(C)c2ccccc21 | – | 10 µM (active) |
| COc1cccc(Cn2cnc3c([N+](=O)[O-])c(C)c(C)cc32)c1 | -22.6% | – |
| Cc1cc(OCC(=O)NC2CCN(C)CC2)ccc1[N+](=O)[O-] | -3.49% | – |
| CCOC(=O)C1=C(C)NC(SC)=NC1c1ccccc1 (configuration not stated) | 2.29% | – |
| COc1ccc(S(=O)(=O)NCC(c2ccc(N(C)C)cc2)N2CCc3ccccc32)cc1OC (configuration not stated) | – | 11.2 µM (active) |
| CC(=O)n1c(C=Nc2ccccc2)c(O)c2ccccc21 | 34.9% | – |
| COc1ccc(-c2nn(-c3ccccc3)cc2/C=C2/SC(=S)N(CCCC(=O)O)C2=O)c(C)c1 | – | 50.1 µM (active) |
| COc1ccccc1-c1cc(C(F)(F)F)nc(S(=O)(=O)CCCC(=O)Nc2cc(C)ccc2O)n1 | -3.61% | – |
| CCOc1ccc(CCNC(=O)c2cc3c(=O)n(C)c4ccccc4c3n2C)cc1 | -3.88% | – |
